Test results from PubChem BioAssay AID1626 (SRMLSC, 2009).
About 2,000 (0.91%) of roughly 220,000 compounds were called active. Another 2% or so got no clear call; they are omitted. These entries were drawn from the full list. Measured potencies and affinities stand elsewhere. Unmarked numbers belong to inactive results. Rule as the data show it: inconclusive = inhibition above about 80% without an active follow-up result; inactive = below that; test concentration not stated here.

Assay: M. tuberculosis H37Rv growth inhibitors, H37Rv strain (AID 1626);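 also: bacteria incubated seven days before Alamar blue readout; 0% = bacteria only wells and 100% = bacteria with antibiotic wells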
Details: active compounds read high, concentration not given here

Question: For Cc1cc(C(=O)C(C)Cl)c(C)n1Cc1ccco1 (stereo not given), which inhibition is on record?
Answer: 0.64%

Question: With COC(=O)c1ccc(-n2c(C)cc(C(=O)CCl)c2C)cc1 as the molecule, how does the inhibition read?
Answer: 53.5%

Question: With Cc1cc(C(=O)CCl)c(C)n1CCc1ccccc1 as the molecule, how does the inhibition read?
Answer: 66.4%

Question: Which inhibition does the source give for Cc1cc(C(=O)COc2ccccc2C(N)=O)c(C)n1CC1CCCO1 (stereo not given) here?
Answer: 1.33%

Question: With Cc1cc(C(=O)COc2ccccc2C(N)=O)c(C)n1C as the molecule, how does the inhibition read?
Answer: 0.29%

Question: With Cc1cc(C(=O)CSc2ncccn2)c(C)n1Cc1ccco1 as the molecule, how does the inhibition read?
Answer: 6.3%

Question: With COc1ccc(C(=O)c2ccc(OC)cc2OC)cc1 as the molecule, how does the inhibition read?
Answer: 0.13%

Question: For Cc1ccc(N=CC=C2OC(C)(C)C(C)(C)O2)c(C)c1, which inhibition is on record?
Answer: -2.12%

Question: For CC(=O)C1=C(O)C(=O)N(CCc2c[nH]c3ccccc23)C1c1cccc(O)c1 (stereo not given), which inhibition is on record?
Answer: 1.15%

Question: Which inhibition does the source give for CC(C)=CC(=O)Nc1ccc2c(c1)OCO2 here?
Answer: -4.24%

Question: For CS(=O)(=O)N(CC(=O)Nc1cccc([N+](=O)[O-])c1)c1ccccc1, which inhibition is on record?
Answer: -4.25%

Question: For Cn1c(=O)n(Cc2ccccc2)c2ccccc21, which inhibition is on record?
Answer: -7.14%

Question: For COc1ccccc1-c1nnc(Nc2nc3c(OC)cccc3s2)o1, which inhibition is on record?
Answer: 8.74%

Question: Which inhibition does the source give for COc1ccc(-c2nnc(Nc3nc4c(OC)cccc4s3)o2)c(OC)c1 here?
Answer: 3.73%

Question: For Fc1cccc2sc(Nc3nc4c(F)cccc4s3)nc12, which inhibition is on record?
Answer: 43%

Question: With COc1cccc2sc(Nc3nnc(-c4cccs4)o3)nc12 as the molecule, how does the inhibition read?
Answer: -3.65%

Question: With NNc1nc2c(F)cccc2s1 as the molecule, how does the inhibition read?
Answer: 8.41%

Question: Which inhibition does the source give for COc1cccc2sc(Nc3nnc(-c4ccccc4Cl)o3)nc12 here?
Answer: 52.8%

Question: With O=C(COC(=O)c1cccc2ccccc12)NCC1CCCO1 (stereo not given) as the molecule, how does the inhibition read?
Answer: -2.85%

Question: For CCn1cc(C2C3=C(CC(C)(C)CC3=O)N(c3ccccc3)C3=C2C(=O)CC(C)(C)C3)c(C)n1, which inhibition is on record?
Answer: -3.23%

Question: For CCC1=C(OC(=O)N(CC)CC)N2C(=O)OC(=NCCOC)[C@]2(Cc2ccccc2)[C@H]2C1=CC[C@H]1C(=O)NC(=O)[C@H]12, which inhibition is on record?
Answer: 10.1%

Question: With O=C(NC1CCCCC1)c1nn2c(C(F)(F)F)cc(-c3ccco3)nc2c1Br as the molecule, how does the inhibition read?
Answer: 1.53%

Question: With COCCn1c(SCC(=O)Nc2ccccc2OC)nc2c(oc3ccccc32)c1=O as the molecule, how does the inhibition read?
Answer: 3.65%

Question: For COc1ccc(SCCC(=O)NCc2ccncc2)cc1, which inhibition is on record?
Answer: -7.49%

Question: For Cc1cccc(N2CCN(C(=O)c3cccc(N4C(=O)C5CC=CC(C)C5C4=O)c3)CC2)c1C (stereo not given), which inhibition is on record?
Answer: -7%

Question: With COc1ccc(C2C(C(=O)Nc3ccc(F)cc3)=C(C)Nc3nc(CCCO)nn32)cc1 (stereo not given) as the molecule, how does the inhibition read?
Answer: -9.75%

Question: With Cc1ccc(-c2ccc3c(c2)S(=O)(=O)c2ccccc2C3=O)cc1 as the molecule, how does the inhibition read?
Answer: -4.26%

Question: Which inhibition does the source give for CCc1ccc2c(c1)C(=O)c1ccccc1C2=O here?
Answer: 7.07%

Question: For Nc1ccc2c(c1)CC(=O)c1ccccc1S2, which inhibition is on record?
Answer: 9.71%

Question: For CC(C)(C)c1ccc2c(c1)C(=O)c1ccccc1C2=O, which inhibition is on record?
Answer: 7.48%

Question: Which inhibition does the source give for O=C1c2ccccc2-c2nnc(-c3ccccc3)cc21 here?
Answer: -2.39%

Question: For Nc1ccc2c(c1)CCC2=O, which inhibition is on record?
Answer: -8.13%

Question: For O=C(OCC(=O)N1CCN(C(=O)c2ccco2)CC1)c1cccc(S(=O)(=O)N2CCc3ccccc32)c1, which inhibition is on record?
Answer: 2.78%

Question: Which inhibition does the source give for CC(C)C(=O)N1CCN(c2ccc([N+](=O)[O-])cc2Cl)CC1 here?
Answer: 0.58%

Question: Which inhibition does the source give for COc1ccc(/C=N/NC(=O)C(C)n2nnc3ccccc32)cc1OC (stereo not given) here?
Answer: -3.28%

Question: With C=CCN1C(=O)C(Cc2ccc(OC)cc2)S/C1=N\N=C\c1cccs1 (stereo not given) as the molecule, how does the inhibition read?
Answer: -5.41%

Question: For COc1ccc(OC)c(C(=O)c2ccc(C(=O)N3CCCCC3)cc2)c1, which inhibition is on record?
Answer: -2.08%

Question: With CCc1ccc2c(c1)C(O)(CC(=O)c1cccs1)C(=O)N2 (stereo not given) as the molecule, how does the inhibition read?
Answer: 3.05%

Question: For Cc1cccc2c1NC(=O)/C2=C\C(=O)c1cccs1, which inhibition is on record?
Answer: 12.6%

Question: With O=C(/C=C1\C(=O)Nc2ccccc21)/C=C1\C(=O)Nc2ccccc21 as the molecule, how does the inhibition read?
Answer: 9.02%

Question: Which inhibition does the source give for Cc1cc(Br)c2c(c1)/C(=C/C(=O)c1cccs1)C(=O)N2 here?
Answer: 79.9%

Question: With Cn1c(N)c(C(=O)COC(=O)C2CC(=O)N(Cc3ccccc3)C2)c(=O)n(C)c1=O (stereo not given) as the molecule, how does the inhibition read?
Answer: 0.39%

Question: Which inhibition does the source give for CC(C)(C)Nc1nc(SCC(=O)Nc2ccccc2)nc(N2CCOCC2)n1 here?
Answer: -1.07%

Question: Which inhibition does the source give for O=C(Nc1ccccc1)c1ccn[nH]1 here?
Answer: -7.96%

Question: With COc1ccccc1CNc1ncnc2cc(Cl)ccc12 as the molecule, how does the inhibition read?
Answer: -2.22%

Question: Which inhibition does the source give for CC(C)N1CCC(N2CCN(C/C=C/c3ccccc3)CC2CCO)CC1 (stereo not given) here?
Answer: -1.35%

Question: Which inhibition does the source give for Cc1ccc(C(c2nnnn2C(C)(C)C)N2CCN(C3CCCC3)CC2)cc1 (stereo not given) here?
Answer: -4.57%

Question: For Cc1cc(C)c(-c2cc(NC(=O)CSc3nncn3C)n(-c3ccccc3)n2)cc1C, which inhibition is on record?
Answer: 5.63%

Question: For CCOC(=O)C1=C(CC)Nc2ccccc2N=C1NC(=O)Nc1ccccc1OC, which inhibition is on record?
Answer: 5.38%

Question: With CCOC(=O)C1=C(CC)Nc2ccccc2N=C1NC(=O)c1cc(S(=O)(=O)N(C)C)ccc1Cl as the molecule, how does the inhibition read?
Answer: 5.31%

Question: For Cc1ccc(SCc2cc(=O)[nH]c(/N=C(\N)Nc3cccc4ccccc34)n2)cc1, which inhibition is on record?
Answer: 2.6%

Question: For CC1(C)CC(=O)C2=C(C1)NC1=C(C(=O)c3ccccc31)C2c1cccnc1 (stereo not given), which inhibition is on record?
Answer: 11.2%

Question: For CC1(C)CC(=O)C2=C(C1)NC1=C(C(=O)c3ccccc31)C2c1ccc(Cl)cc1 (stereo not given), which inhibition is on record?
Answer: 44.9%

Question: For CC1(C)CC(=O)C2=C(C1)NC1=C(C(=O)c3ccccc31)C2c1ccccc1 (stereo not given), which inhibition is on record?
Answer: 14.8%

Question: For CC1(C)CC(=O)C2=C(C1)NC1=C(C(=O)c3ccccc31)C2c1ccc(O)cc1 (stereo not given), which inhibition is on record?
Answer: 7.92%

Question: For Cc1ccc(C2C3=C(CC(C)(C)CC3=O)NC3=C2C(=O)c2ccccc23)cc1 (stereo not given), which inhibition is on record?
Answer: 9.84%

Question: Which inhibition does the source give for COc1cc(C2C3=C(CC(C)(C)CC3=O)NC3=C2C(=O)c2ccccc23)ccc1O (stereo not given) here?
Answer: 2.3%

Question: For CCN(CC)S(=O)(=O)c1cccc(C(=O)N/N=C2\CCCC(=O)C2)c1, which inhibition is on record?
Answer: -9.95%

Question: With CCNc1nc(SCCOc2ccc(Br)cc2)nc(N(C)C)n1 as the molecule, how does the inhibition read?
Answer: -0.8%

Question: With Cc1nn(C)c(C)c1S(=O)(=O)N1CCC(C(=O)NCCC2=CCCCC2)CC1 as the molecule, how does the inhibition read?
Answer: -9.44%
